Experimental data taken from the supplement of paper PMC11732987, “Enantioselective OTUD7B fragment discovery through chemoproteomics screening and high-throughput optimisation” (Communications Chemistry, 2025).

Legend:
Experiment in all cases: log2 ratio of Biotin-Ahx-Ub-VS probe labelling (fragment/DMSO); higher = less target engagement (more negative = stronger competition), active = hit call of the paper (q ≤ 0.05, log2 ratio ≤ -1)
Details in all cases: compound concentration: 200 uM; treatment time: 3 h
[1] = target: USP9X (UniProt Q93008)
In short: (§1)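 HEK293T lysate (495 µg per sample, in Tris/CHAPS/IGEPAL buffer with protease inhibitors) was treated in triplicate with fragment at 200 µM or with DMSO for 3 h. It was then treated with Biotin-Ahx-Ub-VS (0.5 µM final) for 1 h. Labelled DUBs were NeutrAvidin-enriched, digested with LysC and trypsin, and run by diaPASEF LC-MS/MS. Spectronaut label-free quantities were global-median-normalised. Values are average log2 ratios fragment/DMSO by unpaired t-test, using proteins with ≥2 unique peptides.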

[2] = target: UniProt O00487
Sequence of UniProt O00487 (O00487 whole entry): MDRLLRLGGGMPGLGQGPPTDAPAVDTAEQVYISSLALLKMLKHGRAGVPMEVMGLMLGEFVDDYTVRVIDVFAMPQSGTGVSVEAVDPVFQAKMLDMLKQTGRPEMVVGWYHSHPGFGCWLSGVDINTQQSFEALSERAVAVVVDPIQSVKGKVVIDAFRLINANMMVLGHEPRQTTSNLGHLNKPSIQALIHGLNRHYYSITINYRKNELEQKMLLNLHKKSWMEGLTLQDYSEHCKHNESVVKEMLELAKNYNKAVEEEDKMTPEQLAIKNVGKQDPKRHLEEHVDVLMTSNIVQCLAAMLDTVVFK
In short: as §1

[3] = target: UniProt O00507
Sequence of UniProt O00507 (O00507 whole entry): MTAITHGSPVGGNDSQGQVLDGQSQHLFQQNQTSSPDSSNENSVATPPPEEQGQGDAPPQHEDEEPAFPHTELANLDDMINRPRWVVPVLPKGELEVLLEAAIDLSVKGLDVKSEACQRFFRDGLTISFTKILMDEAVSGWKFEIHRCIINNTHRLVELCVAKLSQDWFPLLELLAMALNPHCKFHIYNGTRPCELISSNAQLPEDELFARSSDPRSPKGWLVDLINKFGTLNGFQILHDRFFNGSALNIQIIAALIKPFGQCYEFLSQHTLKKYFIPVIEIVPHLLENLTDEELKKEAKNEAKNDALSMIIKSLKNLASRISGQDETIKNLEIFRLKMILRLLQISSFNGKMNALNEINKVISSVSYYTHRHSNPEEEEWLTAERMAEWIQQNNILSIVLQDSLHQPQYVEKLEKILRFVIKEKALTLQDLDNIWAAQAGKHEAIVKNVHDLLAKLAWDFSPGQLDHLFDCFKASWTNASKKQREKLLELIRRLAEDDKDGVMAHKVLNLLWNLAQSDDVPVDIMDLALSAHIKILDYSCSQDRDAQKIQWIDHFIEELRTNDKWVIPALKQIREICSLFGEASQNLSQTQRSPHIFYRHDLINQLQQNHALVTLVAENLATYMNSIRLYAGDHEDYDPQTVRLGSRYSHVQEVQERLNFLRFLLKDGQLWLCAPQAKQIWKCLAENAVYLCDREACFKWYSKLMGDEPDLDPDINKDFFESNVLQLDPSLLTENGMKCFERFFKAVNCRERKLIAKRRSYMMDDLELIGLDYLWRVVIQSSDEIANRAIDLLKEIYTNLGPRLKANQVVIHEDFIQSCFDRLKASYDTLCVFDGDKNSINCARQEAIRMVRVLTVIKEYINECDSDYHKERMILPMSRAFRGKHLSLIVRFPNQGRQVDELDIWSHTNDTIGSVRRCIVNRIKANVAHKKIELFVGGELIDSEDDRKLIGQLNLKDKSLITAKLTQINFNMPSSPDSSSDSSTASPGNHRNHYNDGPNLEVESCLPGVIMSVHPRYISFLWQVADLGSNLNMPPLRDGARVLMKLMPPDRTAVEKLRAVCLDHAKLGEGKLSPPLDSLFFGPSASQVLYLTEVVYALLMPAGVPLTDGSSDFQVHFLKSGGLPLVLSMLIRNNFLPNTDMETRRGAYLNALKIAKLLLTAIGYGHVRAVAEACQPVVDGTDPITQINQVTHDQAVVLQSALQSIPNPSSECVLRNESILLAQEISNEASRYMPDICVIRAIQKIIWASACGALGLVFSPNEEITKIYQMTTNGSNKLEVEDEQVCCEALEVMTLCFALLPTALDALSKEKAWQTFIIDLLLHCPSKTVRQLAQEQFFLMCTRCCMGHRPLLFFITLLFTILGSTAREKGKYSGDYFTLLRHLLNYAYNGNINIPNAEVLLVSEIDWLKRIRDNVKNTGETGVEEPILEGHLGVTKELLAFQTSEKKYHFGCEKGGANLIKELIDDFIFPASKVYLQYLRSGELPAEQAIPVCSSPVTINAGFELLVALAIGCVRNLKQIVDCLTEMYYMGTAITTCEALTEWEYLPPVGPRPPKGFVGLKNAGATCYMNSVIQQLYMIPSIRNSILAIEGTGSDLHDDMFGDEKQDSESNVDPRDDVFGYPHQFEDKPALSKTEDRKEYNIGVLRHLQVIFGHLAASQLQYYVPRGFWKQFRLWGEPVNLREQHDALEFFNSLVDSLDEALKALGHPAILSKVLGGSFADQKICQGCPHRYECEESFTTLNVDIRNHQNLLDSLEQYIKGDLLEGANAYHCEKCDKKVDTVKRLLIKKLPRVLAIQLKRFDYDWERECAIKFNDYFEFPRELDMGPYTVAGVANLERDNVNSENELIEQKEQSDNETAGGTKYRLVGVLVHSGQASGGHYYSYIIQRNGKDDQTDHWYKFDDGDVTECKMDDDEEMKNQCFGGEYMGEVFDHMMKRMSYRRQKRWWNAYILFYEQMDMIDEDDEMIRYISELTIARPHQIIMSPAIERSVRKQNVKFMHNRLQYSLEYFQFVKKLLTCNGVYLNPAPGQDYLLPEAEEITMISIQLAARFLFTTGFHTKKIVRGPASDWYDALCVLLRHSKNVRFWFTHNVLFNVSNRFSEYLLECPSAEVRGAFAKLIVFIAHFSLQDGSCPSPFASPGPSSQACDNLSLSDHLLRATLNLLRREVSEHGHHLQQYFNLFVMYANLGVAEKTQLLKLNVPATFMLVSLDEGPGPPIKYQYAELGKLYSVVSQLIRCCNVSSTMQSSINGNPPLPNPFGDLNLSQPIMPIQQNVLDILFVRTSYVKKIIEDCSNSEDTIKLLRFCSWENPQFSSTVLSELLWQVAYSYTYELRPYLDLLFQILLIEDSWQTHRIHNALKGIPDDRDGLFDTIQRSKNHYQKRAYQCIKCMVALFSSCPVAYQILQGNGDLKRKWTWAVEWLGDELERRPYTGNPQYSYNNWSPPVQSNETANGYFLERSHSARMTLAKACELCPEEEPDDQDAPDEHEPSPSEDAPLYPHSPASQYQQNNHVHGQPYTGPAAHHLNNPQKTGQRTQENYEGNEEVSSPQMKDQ
In short: as §1

[4] = target: UniProt P51784
Sequence of UniProt P51784 (P51784 whole entry): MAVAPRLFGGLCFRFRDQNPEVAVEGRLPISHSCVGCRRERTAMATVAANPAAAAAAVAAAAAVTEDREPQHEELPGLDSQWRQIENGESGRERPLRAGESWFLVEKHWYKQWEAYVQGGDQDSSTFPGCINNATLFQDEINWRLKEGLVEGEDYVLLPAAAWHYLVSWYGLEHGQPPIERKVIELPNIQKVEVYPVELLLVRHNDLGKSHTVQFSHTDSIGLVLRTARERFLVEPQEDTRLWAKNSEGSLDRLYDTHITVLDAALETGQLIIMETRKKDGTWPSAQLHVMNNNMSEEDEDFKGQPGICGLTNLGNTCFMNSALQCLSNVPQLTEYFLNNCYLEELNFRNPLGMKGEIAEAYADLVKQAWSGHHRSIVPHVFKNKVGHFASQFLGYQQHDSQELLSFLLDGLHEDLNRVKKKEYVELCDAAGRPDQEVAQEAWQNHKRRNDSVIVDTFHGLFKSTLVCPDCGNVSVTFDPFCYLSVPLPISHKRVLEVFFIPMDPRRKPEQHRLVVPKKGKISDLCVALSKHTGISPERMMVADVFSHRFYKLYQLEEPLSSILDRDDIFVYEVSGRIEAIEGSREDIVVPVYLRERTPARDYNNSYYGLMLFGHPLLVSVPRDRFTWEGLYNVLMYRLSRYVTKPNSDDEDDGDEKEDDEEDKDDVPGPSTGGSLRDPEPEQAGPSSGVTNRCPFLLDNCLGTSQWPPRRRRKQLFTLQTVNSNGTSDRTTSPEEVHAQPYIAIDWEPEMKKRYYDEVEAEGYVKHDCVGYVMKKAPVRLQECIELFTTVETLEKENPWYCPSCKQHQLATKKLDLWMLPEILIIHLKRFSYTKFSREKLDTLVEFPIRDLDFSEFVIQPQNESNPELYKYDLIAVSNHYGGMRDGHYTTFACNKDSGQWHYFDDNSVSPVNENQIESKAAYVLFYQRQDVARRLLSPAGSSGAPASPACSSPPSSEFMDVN
In short: as §1

[5] = target: T1, UniProt Q5T2D3
T1 sequence (whole entry): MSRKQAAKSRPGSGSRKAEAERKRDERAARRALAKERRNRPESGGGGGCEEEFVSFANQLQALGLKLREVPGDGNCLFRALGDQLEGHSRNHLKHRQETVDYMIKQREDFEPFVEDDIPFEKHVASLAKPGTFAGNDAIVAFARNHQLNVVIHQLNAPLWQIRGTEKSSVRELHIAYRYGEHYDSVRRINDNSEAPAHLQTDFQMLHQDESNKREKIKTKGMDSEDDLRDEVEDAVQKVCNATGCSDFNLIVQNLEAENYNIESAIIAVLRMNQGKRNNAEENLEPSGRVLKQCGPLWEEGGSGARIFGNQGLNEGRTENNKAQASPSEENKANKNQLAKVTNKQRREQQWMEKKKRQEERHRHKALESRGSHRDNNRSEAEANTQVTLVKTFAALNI
In short: as §1

[6] = target: T2, UniProt Q8TE49
T2 sequence (whole entry): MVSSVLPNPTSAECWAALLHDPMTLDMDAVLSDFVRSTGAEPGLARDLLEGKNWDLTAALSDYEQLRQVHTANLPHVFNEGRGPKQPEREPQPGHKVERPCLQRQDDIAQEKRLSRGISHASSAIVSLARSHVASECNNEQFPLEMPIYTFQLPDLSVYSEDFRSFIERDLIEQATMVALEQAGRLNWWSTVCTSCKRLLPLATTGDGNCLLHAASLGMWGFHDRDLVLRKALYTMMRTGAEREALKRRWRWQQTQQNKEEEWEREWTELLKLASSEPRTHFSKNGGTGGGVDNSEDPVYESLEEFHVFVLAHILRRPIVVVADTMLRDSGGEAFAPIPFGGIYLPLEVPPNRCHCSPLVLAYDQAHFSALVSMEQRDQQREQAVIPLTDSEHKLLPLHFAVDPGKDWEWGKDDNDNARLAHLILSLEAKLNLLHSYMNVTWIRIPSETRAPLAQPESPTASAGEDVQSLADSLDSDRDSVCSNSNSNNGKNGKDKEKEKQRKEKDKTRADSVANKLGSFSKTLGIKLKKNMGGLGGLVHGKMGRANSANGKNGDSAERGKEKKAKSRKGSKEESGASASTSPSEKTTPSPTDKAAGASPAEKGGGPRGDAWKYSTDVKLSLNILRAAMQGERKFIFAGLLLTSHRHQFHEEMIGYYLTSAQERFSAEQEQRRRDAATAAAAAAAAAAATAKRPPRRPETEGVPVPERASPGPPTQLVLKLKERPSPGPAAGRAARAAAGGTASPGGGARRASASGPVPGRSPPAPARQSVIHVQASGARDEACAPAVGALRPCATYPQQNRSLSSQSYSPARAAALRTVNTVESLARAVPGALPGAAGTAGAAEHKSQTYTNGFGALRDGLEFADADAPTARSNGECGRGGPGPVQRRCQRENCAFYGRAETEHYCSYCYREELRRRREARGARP
In short: as §1

[7] = target: T3, UniProt Q9P2H5
T3 sequence (whole entry): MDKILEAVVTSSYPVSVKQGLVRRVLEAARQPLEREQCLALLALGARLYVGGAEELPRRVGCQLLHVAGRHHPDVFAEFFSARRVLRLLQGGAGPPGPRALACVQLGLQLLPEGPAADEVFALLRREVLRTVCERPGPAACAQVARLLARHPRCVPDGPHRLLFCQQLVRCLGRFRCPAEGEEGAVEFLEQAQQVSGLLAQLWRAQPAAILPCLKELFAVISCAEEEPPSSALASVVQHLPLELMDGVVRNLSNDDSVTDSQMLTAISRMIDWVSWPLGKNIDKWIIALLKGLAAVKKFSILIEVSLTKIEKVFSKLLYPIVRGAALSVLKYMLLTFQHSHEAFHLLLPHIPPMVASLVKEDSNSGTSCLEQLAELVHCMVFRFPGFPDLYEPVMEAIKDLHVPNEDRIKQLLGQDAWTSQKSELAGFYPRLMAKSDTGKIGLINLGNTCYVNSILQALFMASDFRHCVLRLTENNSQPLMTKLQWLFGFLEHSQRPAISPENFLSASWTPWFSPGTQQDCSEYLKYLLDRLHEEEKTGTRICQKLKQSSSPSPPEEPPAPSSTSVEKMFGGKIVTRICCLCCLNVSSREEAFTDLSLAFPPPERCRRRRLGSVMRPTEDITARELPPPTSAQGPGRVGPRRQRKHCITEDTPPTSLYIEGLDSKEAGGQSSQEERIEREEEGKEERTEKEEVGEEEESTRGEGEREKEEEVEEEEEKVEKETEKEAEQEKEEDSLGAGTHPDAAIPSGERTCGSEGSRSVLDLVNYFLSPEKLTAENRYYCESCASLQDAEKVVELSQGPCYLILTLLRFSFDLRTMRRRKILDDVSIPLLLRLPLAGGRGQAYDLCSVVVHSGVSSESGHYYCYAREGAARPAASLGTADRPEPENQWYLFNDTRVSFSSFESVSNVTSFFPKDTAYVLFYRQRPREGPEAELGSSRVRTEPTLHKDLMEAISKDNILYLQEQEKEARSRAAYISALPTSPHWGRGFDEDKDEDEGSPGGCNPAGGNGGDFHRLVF
In short: as §1

[8] = target: T4, UniProt Q9UGI0
T4 sequence (whole entry): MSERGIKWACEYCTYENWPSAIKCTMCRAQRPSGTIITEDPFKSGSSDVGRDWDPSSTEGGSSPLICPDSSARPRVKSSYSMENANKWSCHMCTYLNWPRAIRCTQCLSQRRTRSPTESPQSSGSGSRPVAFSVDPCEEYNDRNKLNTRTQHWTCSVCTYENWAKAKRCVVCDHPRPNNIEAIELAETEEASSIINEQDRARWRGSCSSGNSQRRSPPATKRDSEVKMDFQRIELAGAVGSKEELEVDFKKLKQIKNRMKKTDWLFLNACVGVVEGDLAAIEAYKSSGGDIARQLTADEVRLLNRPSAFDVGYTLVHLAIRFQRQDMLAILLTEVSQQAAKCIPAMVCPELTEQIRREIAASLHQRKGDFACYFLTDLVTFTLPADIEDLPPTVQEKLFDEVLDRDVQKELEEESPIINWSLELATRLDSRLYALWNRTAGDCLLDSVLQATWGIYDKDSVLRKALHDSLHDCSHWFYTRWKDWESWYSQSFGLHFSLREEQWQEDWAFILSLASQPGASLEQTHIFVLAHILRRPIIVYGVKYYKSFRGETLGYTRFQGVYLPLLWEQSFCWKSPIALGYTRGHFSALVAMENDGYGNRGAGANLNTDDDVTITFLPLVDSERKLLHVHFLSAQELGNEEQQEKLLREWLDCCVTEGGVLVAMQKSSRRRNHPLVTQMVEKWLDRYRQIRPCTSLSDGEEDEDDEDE
In short: as §1

[9] = target: T5, YOD1 (UniProt Q5VVQ6)
T5 sequence (whole entry): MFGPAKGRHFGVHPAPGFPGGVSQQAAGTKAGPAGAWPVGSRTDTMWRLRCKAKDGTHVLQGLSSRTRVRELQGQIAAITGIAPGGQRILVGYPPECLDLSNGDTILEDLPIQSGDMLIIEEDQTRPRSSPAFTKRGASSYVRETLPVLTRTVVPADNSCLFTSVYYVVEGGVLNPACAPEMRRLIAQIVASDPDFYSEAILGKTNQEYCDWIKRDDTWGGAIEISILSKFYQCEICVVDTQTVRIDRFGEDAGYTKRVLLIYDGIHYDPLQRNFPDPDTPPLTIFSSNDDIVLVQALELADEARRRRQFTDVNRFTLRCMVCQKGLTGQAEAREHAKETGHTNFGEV
In short: as §1

Measured: log2 ratio of Biotin-Ahx-Ub-VS probe labelling

C[C@@H](NC(=O)CCl)c1cccc(C#N)c1
inactive: [1] -0.116 | [2] 0.0457 | [3] -0.38 | [4] 0.045 | [5] -0.157 | [6] -0.912 | [7] -0.136 | [8] -0.111 | [9] -0.0878
